PubChem BioAssay (NCATS)
Several values for one entry are separate records, joined by “and”; a condition that tells them apart may be missing. Identical values can stand only once. Records with an inconclusive call do not appear. Activity calls are given as the source filed them. Calls follow the shape of the dose curve; as a rule, active = well fitted inhibition curve with a large enough effect; inconclusive = small, poorly fitted or top-dose-only effect; inactive = flat fitted curve, though single readings scatter.

Assays:
P93_24 = assay: qHTS profiling for inhibitors of Plasmodium falciparum proliferation (AID 504749);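 also: 0% = DMSO vehicle and full inhibition = artemisinin control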; conditions: P. falciparum in erythrocytes, SYBR Green DNA, 72 h; series mostly up to 28.7 µM
Method in brief: (§1)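 Quantitative HTS: compounds pinned into medium, infected erythrocytes added (0.3% parasitemia, 2.5% hematocrit), 72 h culture at 37 C under 5% CO2. Saponin/Triton lysis with SYBR Green I, overnight RT, then fluorescence read.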

P94_40 = assay: as above; conditions: P. falciparum in erythrocytes, SYBR Green DNA, 72 h; series mostly up to 28.7 µM
Method in brief: as §1

PAD = assay: as above; conditions: P. falciparum in erythrocytes, SYBR Green DNA, 72 h; series mostly up to 28.7 µM
Method in brief: as §1

PC15 = assay: as above; conditions: P. falciparum in erythrocytes, SYBR Green DNA, 72 h; series mostly up to 28.7 µM
Method in brief: as §1

PC26 = assay: as above; conditions: P. falciparum in erythrocytes, SYBR Green DNA, 72 h; series mostly up to 28.7 µM
Method in brief: as §1

PC49 = assay: as above; conditions: P. falciparum in erythrocytes, SYBR Green DNA, 72 h; series mostly up to 28.7 µM
Method in brief: as §1

SC27B = assay: as above; conditions: P. falciparum in erythrocytes, SYBR Green DNA, 72 h; series mostly up to 28.7 µM
Method in brief: as §1

TAB109 = assay: as above; conditions: P. falciparum in erythrocytes, SYBR Green DNA, 72 h; series mostly up to 28.7 µM
Method in brief: as §1

TAB113 = assay: as above; conditions: P. falciparum in erythrocytes, SYBR Green DNA, 72 h; series mostly up to 28.7 µM
Method in brief: as §1

TAB165 = assay: as above; conditions: P. falciparum in erythrocytes, SYBR Green DNA, 72 h; series mostly up to 28.7 µM
Method in brief: as §1

W2 = assay: as above; conditions: P. falciparum in erythrocytes, SYBR Green DNA, 72 h; series mostly up to 28.7 µM
Method in brief: as §1

CRL-7250 = normal cell line; assay: Cytotoxic Profiling of Annotated Libraries Using Quantitative High-Throughput Screening (AID 1296008); conditions: Five cell lines viability, CellTiter-Glo ATP luminescence, 48-72 h; max response: stronger effect = lower value; also: potency is read from the fitted curve at half-maximal effect; as to max response: % is scaled to controls: 0 for no effect and ±100 for the full control effect
Method in brief: (§2)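 Compounds were pin-transferred onto cells and incubated 48 or 72 hr at 37 degree Celsius, 95% humidity. CellTiter-Glo was added, plates sat 10 min at room temperature, then ATP-coupled luminescence was imaged as the viability read-out.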

HEK293 = assay: as above; conditions: Five cell lines viability, CellTiter-Glo ATP luminescence, 48-72 h; max response: stronger effect = lower value
Method in brief: as §2

HaCat [1] = assay: as above; conditions: Five cell lines viability, CellTiter-Glo ATP luminescence, 48-72 h; max response: stronger effect = lower value
Method in brief: as §2

KB-3-1 = assay: as above; conditions: Five cell lines viability, CellTiter-Glo ATP luminescence, 48-72 h; max response: stronger effect = lower value
Method in brief: as §2

NIH3T3 = assay: as above; conditions: Five cell lines viability, CellTiter-Glo ATP luminescence, 48-72 h; max response: stronger effect = lower value
Method in brief: as §2

HACAT [2] = assay: qHTS assay to identify novel small-molecules to repurpose for Merkel cell carcinoma treatment (AID 1296009); conditions: MCC and control cell lines, CellTiter-Glo viability, 72 h; at 44.8 µM (top of the series) unless noted; also: potency is read from the fitted curve at half-maximal effect
Method in brief: (§3)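 Viability readout: ATP luminescence (CellTiter-Glo) after 72 hr drug exposure at 37 degree celsius. Dose-response format was 8 points for NPC and 11 points for MIPE; data normalized to in-plate controls.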

HEK293T = assay: as above; conditions: MCC and control cell lines, CellTiter-Glo viability, 72 h; at 44.8 µM (top of the series)
Method in brief: as §3

MCC-13 = assay: as above; conditions: MCC and control cell lines, CellTiter-Glo viability, 72 h; series mostly up to 46 µM
Method in brief: as §3

MCC-26 = assay: as above; conditions: MCC and control cell lines, CellTiter-Glo viability, 72 h; series mostly up to 46 µM
Method in brief: as §3
Also: nearly all actives have a fitted effect of over 60% in size.

NCCS
inactive: outcome (P93_24) | Potency (P94_40) | outcome (PAD) | outcome (PC15) | Potency (PC26) | outcome (PC49) | Potency (SC27B) | outcome (TAB109) | Potency (TAB113) | Potency (TAB165) | Potency (W2) | max response (CRL-7250) -9.34% | outcome (HEK293) | outcome (HaCat [1]) | max response (KB-3-1) -0.944% and -2.01% | max response (NIH3T3) 4.3% | outcome (HACAT [2]) | outcome (HEK293T) | Potency (MCC-13) | Potency (MCC-26)

COc1cc(NC(=O)c2ccc(-c3ccc(Cl)cc3)o2)cc(OC)c1
inactive: outcome (CRL-7250) | max response (HEK293) 2.11% | outcome (HaCat [1]) | max response (KB-3-1) 5.65% | max response (NIH3T3) 1.05% | outcome (HACAT [2]) | Potency (MCC-13) | Potency (MCC-26)

COc1cccc([C@@H](C)NCCCc2ccccc2Cl)c1
inactive: outcome (CRL-7250) | max response (HEK293) 1.17% | outcome (HaCat [1]) | outcome (KB-3-1) | outcome (NIH3T3) | outcome (HACAT [2]) | Potency (MCC-13) | Potency (MCC-26)

CCN(CC)CCOC(=O)c1ccc(N)cc1
inactive: outcome (P93_24) | Potency (P94_40) | outcome (PAD) | outcome (PC15) | Potency (PC26) | outcome (PC49) | Potency (SC27B) | outcome (TAB109) | Potency (TAB113) | Potency (TAB165) | Potency (W2) | max response (CRL-7250) -12% | outcome (HEK293) | outcome (HaCat [1]) | max response (KB-3-1) 14% | max response (NIH3T3) -2.46% | outcome (HACAT [2]) | outcome (HEK293T) | Potency (MCC-13) | Potency (MCC-26)

O=c1cc(N2CCOCC2)oc2c(-c3cccc4c3sc3ccccc34)cccc12
active: Potency (HEK293) 2960 nM | Potency (NIH3T3) 16600 nM
inactive: max response (CRL-7250) -14.3% | max response (HaCat [1]) -6.51% | outcome (KB-3-1) | Potency (MCC-13) | Potency (MCC-26)

CN1[C@@H]2CCC[C@@H]1CC(NC(=O)c1nn(C)c3ccccc13)C2 (some centres not stated)
inactive: max response (CRL-7250) -0.159% | max response (HEK293) -2.4% | max response (HaCat [1]) -5.72% | max response (KB-3-1) 1.46% | max response (NIH3T3) 0.235% | Potency (MCC-13) | Potency (MCC-26)

COc1ccc(-c2nc(N3CCOCC3)c3sc(CN(C)c4ncc(C(=O)NO)cn4)cc3n2)cn1
active: Potency (CRL-7250) 59 nM | Potency (HEK293) 16.6 nM | Potency (HaCat [1]) 148 nM | Potency (KB-3-1) 26.4 nM | Potency (NIH3T3) 118 nM | Potency (MCC-13) 66.2 nM | Potency (MCC-26) 52.6 nM
